Compound activity as filed in PubChem BioAssay.
IDH1 R132H inh = qHTS for Inhibitors of mutant isocitrate dehydrogenase 1 (IDH1): qHTS | Isocitrate dehydrogenase [NADP] cytoplasmic (Homo sapiens), O75874 | IDH1-R132H enzyme, NADPH consumption, diaphorase/resazurin fluorescence | Potency, µM (top dose mostly 76.6 µM), for the others: at the top dose activity change, negative = inhibition, hits mostly inhibitors | hit rate 0.093% among 390,000 | AID 602179, 2012; further: potency means the concentration at half of the fitted maximal effect; on the % scale 0 is the no-effect control and ±100 the full control effect; nearly all actives have a fitted effect of over 65% in size
Target sequence (O75874 whole entry R132H, stated change not applied): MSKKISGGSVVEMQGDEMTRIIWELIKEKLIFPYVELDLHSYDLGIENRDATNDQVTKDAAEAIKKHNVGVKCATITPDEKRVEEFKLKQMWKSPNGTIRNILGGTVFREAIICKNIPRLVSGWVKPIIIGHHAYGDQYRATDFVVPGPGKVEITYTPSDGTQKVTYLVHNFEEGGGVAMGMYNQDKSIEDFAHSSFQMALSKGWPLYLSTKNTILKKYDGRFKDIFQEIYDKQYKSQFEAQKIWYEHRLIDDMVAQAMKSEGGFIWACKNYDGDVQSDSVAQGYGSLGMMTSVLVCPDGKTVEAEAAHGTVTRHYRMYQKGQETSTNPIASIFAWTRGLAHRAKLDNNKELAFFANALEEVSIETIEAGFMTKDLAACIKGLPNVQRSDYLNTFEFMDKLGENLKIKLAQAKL
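IDH1-R132H (0.5 ug/mL) preincubated 30 min with compound, then NADPH (0.016 mM) and alpha-KG (2 mM) added; 80 min at RT, pH 7.5. Remaining NADPH coupled via diaphorase/resazurin to fluorescence (540/590 nm); concentration-response curves normalized to no-enzyme control.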
TDP43 rescue = qHTS of TDP-43 Inhibitors; Potency, µM (doses to about 46.1 µM), for inactives: at the highest dose growth rescue (activation), hits mostly activators; hit rate 1.8% among 410,000; AID 652104, 2013; TDP-43 expressing yeast growth rescue, BacTiter-Glo, 24 h; further: potency means the concentration at half of the fitted maximal effect; % of control where 0% means no effect; nearly all actives have a fitted effect of over 50% in size
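Growth rescue of TDP-43-toxic yeast measured as ATP luminescence (BacTiter-Glo). Cells grown to mid-log in raffinose, induced in galactose at OD600=0.02, exposed to compound 24 hr at 30 deg C.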
Abeta yeast res = qHTS for compounds that reverse cellular toxicity of Amyloid beta (A-beta) peptide in yeast: Primary Screen; Potency, µM (titrated, usually from 46.1 µM), usual class: activators; hit rate 0.063% among 410,000; yeast expressing A-beta42, growth rescue, OD600, 48 h; response scale: 0% DMSO, 100% iron-clioquinol control; further: potency means the concentration at half of the fitted maximal effect; nearly all actives have a fitted effect of over 55% in size
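Yeast growth medium received pinned compounds, then yeast cells expressing toxic A-beta were added; plates incubated at 30 C for 48 hr. Growth read as absorbance at 600 nm, normalized to DMSO and equimolar FeCl3 plus clioquinol controls.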
FUS yeast rescue = qHTS for Suppressors of FUS Proteinopathy: Primary screen using FUS-linked yeast assay. S. cerevisiae FUS-expressing, growth rescue, OD600, 24 h. Potency, µM (series often up to 76.6 µM), actives largely listed as activators. hit rate 0.24% among 390,000. AID 1347120, 2019;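 further: potency means the concentration at half of the fitted maximal effect; plate controls were DMSO vehicle for no effect and reference control for full effect; nearly all actives have a fitted effect of over 55% in size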
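Compound concentration series was pinned onto galactose-induced FUS-expressing yeast seeded at OD 0.005. Plates sat 24hr at 30C; absorbance at 600 nm gave growth. DMSO served as background control.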
LDHA block = qHTS assay for inhibitors of human lactate dehydrogenase. L-lactate dehydrogenase A chain (Homo sapiens), P00338. purified LDHA, NADH/diaphorase-resazurin fluorescence; stronger effect = lower value. activity change, % (values are at about 110 or 230 µM). hit rate 0.15% among 480,000. AID 1347041, 2019; in the data active means activity change below about -30%; inconclusive means mostly about -25% to -30%;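 further: plate controls were DMSO wells for no effect and wells without enzyme for full effect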
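Human LDH5 at 2 nM final in Tris HCl pH 7.4 with 0.06 mM NADH and 0.2 mM pyruvate, reacted 5 minutes at room temperature. Remaining NADH coupled via diaphorase/resazurin; resorufin fluorescence read at 0 and 20 minutes, normalized to enzyme-free and DMSO wells.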
aSyn yeast inh = qHTS of alpha-syn Inhibitors; Yeast expressing alpha-synuclein, growth rescue, BacTiter-Glo, 24 h; Potency, µM (highest dose often 46.1 µM), for inactives: top-dose growth rescue (activation), usual class: activators; hit rate 0.14% among 370,000; further: potency means the concentration at half of the fitted maximal effect; % of control where 0% means no effect; nearly all actives have a fitted effect of over 65% in size
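Readout is rescue of growth in alpha-synuclein-expressing yeast, so inhibitors of toxicity appear as activators. Growth after 24 hr at 30 deg C in galactose medium is quantified by luminescence.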
Starred values were filed as active, the others as inactive; i = inactive; u = inconclusive; x = no result given. The list is not random: actives were taken first. Their share in the collection is about 2%. Unless noted, the call rests on the fitted dose curve; in most records, active means well fitted curve in the direction sought with a large enough effect; inconclusive means small, poorly fitted or top-dose-only effect, or another doubt; inactive means no such curve, though single readings can be large; an effect the other way counts as inactive or inconclusive.

SMILES	IDH1 R132H inh	TDP43 rescue	Abeta yeast res	FUS yeast rescue	LDHA block	aSyn yeast inh
COC(=O)C(C#N)c1nc2ccccc2nc1NC1CC1 (configuration not stated)	x	x	x	x	26	x
Cc1cc(/C=C(\C#N)C(N)=O)c(C)n1-c1ccc(N2CCOCC2)c([N+](=O)[O-])c1	-4%	9%	i	i	-2	10%
O=S(CCc1ccncc1)Cc1ccc2c3c(cccc13)CC2 (configuration not stated)	x	x	x	x	28	x
COc1ccc(C2CC(=O)c3cnc(NC(=O)c4ccccc4OC)nc3C2)c(OC)c1 (configuration not stated)	4%	18µM*	i	i	-2	14%
CC1CCc2nc3ccc4ccccc4c3c(-c3ccccc3O)c2C1 (configuration not stated)	x	x	x	x	10	x
Cc1ccc(N2C(=O)c3cccnc3C2Nc2ccc3c(c2)OCO3)cc1 (configuration not stated)	x	x	x	x	-7	x
NC(=O)c1[nH]ncc1NCc1cccnc1	x	x	x	x	2	x
Cc1ccc(-n2nnnc2-c2cnoc2-c2cccc(F)c2)cc1	9%	14µM*	i	i	-1	6%
Cn1c(SCc2nc(-c3ccc(Cl)cc3)no2)nnc1-c1ccco1	7%	13µM*	i	i	-7	5%
O=C(NCCc1ccccc1Cl)c1sc2ncccc2c1-n1cccc1	0%	18µM*	i	u	5	x
COc1cccc(C(=O)Nc2c(C(=O)N3CCN(Cc4ccccc4)CC3)oc3ccccc23)c1	x	x	x	x	-4	x
Cc1nc2c(cc(OCC(O)COc3ccc(C#N)cc3)c3ccsc32)s1 (configuration not stated)	x	x	x	x	79	x
COc1cccc(CNC(=O)COc2ccc(C(=O)c3ccccc3)cc2)c1	3%	35µM*	u	i	-10	-48%
COc1ccc(NC(=O)c2ccc3nc(C)sc3c2)cc1	8%	0%	i	i	-2	-18%
COC(=O)c1ccoc1COC(=O)CCc1ccc(-c2ccccc2)o1	x	x	x	x	-6	x
NC(=O)c1ccccc1NCC(=O)c1ccc(Cl)cc1	52µM*	-15%	i	i	-7	1%
c1ccc(-c2cc3nc(NCc4ccc5c(c4)OCO5)ccn3n2)cc1	x	14µM*	u	u	-3	14%
COc1ccccc1CNC(=O)COCc1cc(-c2ccc3c(c2)OCO3)on1	-12%	22µM*	i	u	-4	x
COCCN1C(=O)c2[nH]nc(-c3cc(Cl)c(C)cc3O)c2C1c1ccc(O)c(OC)c1 (configuration not stated)	x	x	x	x	-11	x
Cc1cccc(NC(=O)COc2ccc(-c3nn(C)c(=O)c4ccccc34)cc2)c1	-2%	35µM*	i	u	-9	4%
Cc1cccc(C)c1NC(=O)CSc1nnc2[nH]c(=O)c(Cc3ccccc3)nn12	x	x	x	x	1	x
COc1ccc(Nc2oc(COc3ccc(Cl)cc3)nc2C#N)cc1	4%	28µM*	i	i	-3	9%
C[C@@H]1CN([C@@H](C)CO)C(=O)CCCn2cc(nn2)CO[C@H]1CN(C)S(=O)(=O)c1cccc(F)c1	0%	6%	i	i	-2	-1%
Cc1cc(Cl)ccc1NC(=O)C1CCCN1C(=O)c1cccs1 (configuration not stated)	6%	-7%	i	i	-8	10%
Cc1ccc(C(=O)Nn2c(C)nc3ccccc3c2=O)cc1C	4%	11µM*	i	i	-1	-1%
SMILES	IDH1 R132H inh	TDP43 rescue	Abeta yeast res	FUS yeast rescue	LDHA block	aSyn yeast inh
Cc1cc(OC(=O)c2ccc(C(C)(C)C)cc2)c([N+](=O)[O-])c(=O)[nH]1	8%	16µM*	i	i	0	9%
O=c1c2ccccc2nc(/C=C/c2cccc3ccccc23)n1-c1ccc(F)cc1F	u	9%	i	32µM*	-5	x
CCCCNc1c(-c2ccc(OC)c(SC3CCCCC3)c2)nc2cnccn12	11%	-23%	i	32µM*	5	-44%
Cc1cc(NC(=O)/C=C\C(=O)O)c([N+](=O)[O-])cc1C	1%	22µM*	i	i	0	3%
COc1ccc(CCn2c(=N)c(S(=O)(=O)c3ccccc3)cc3c(=O)n4ccccc4nc32)cc1	3%	16%	x	i	-7	0%
COc1ccc(-c2nc3c(s2)CN(C(C(=O)O)c2c[nH]c4cc(Br)ccc24)CC3)cc1 (configuration not stated)	x	x	x	x	4	x
C/C(=N\NC(=S)NCc1ccccc1)c1ccco1	4%	u	11µM*	i	-3	-12%
CSc1nc(N2CCOCC2)c2c3c(sc2n1)CCCC3	2%	16µM*	i	u	-2	9%
COc1ccccc1/C=C1/C(=O)N(c2ccc([N+](=O)[O-])cc2)N=C1C	-4%	-24%	i	i	-3	-1%
COc1cccc(CNC(=O)c2cccc(NC(=O)c3nsc4ccccc34)c2)c1	-3%	35µM*	i	i	-11	x
CC1=NN(/C(=N\c2nnc(C)s2)Nc2ccc(C)cc2)[C@H](c2ccc(C)cc2)S1	8%	13µM*	i	i	1	5%
COC(=O)c1cccc(CNc2ccc3c4c(cccc24)CC3)c1	x	x	x	x	2	x
O=C(Cn1ncc2ccsc2c1=O)N1CCN(c2ccccc2)CC1	-4%	10%	i	i	5	-1%
COCCNC(=S)N/N=C(\C)c1cccc(C(F)(F)F)c1	15%	-18%	11µM*	i	-4	-12%
Cc1ccc(C(=O)/C=C/C(=O)O)cc1	2%	-71%	i	i	-6	3.2µM*
CC(=O)CC(C)=Nc1ccccc1	x	x	x	x	1	x
Cc1ccc(C(=O)/C=C/c2cccc3ccccc23)o1	x	x	x	x	-17	x
Cc1ccc(C)c(N/N=C2\CCCNC2=O)c1	2%	20µM*	i	x	10	-17%
Cc1nn(-c2ccccc2)c2sc(-c3n[nH]c(=S)o3)cc12	-15%	u	i	7.1µM*	-12	-43%
O=C1C(=Cc2cn(-c3ccccc3)nc2-c2ccc(OCc3ccc(Cl)cc3)cc2)SC(=S)N1CCS(=O)(=O)O	x	-13%	i	u	-24	-1%
N#C/C(=C\c1cccc(OC(=O)c2ccc(Cl)cc2Cl)c1)C(=O)Nc1cccc(C(F)(F)F)c1	x	x	x	x	3	x
